Compound activity: PubChem, National Center for Advancing Translational Sciences (NCATS)
A selection: hits, their analogues and other compounds. The true share with any hit is near 2.4%.
D2 ag-1: activates the human D2 dopamine receptor; P14416; DiscoveRx PathHunter D2 beta-arrestin, luminescence, 90 min; 100% = 57 uM dopamine signal; activation, % (no concentration beside the values); hit rate 0.084% among 360,000; AID 624465; in the data active means activation above about 40%
Target sequence (P14416 whole entry, looked up): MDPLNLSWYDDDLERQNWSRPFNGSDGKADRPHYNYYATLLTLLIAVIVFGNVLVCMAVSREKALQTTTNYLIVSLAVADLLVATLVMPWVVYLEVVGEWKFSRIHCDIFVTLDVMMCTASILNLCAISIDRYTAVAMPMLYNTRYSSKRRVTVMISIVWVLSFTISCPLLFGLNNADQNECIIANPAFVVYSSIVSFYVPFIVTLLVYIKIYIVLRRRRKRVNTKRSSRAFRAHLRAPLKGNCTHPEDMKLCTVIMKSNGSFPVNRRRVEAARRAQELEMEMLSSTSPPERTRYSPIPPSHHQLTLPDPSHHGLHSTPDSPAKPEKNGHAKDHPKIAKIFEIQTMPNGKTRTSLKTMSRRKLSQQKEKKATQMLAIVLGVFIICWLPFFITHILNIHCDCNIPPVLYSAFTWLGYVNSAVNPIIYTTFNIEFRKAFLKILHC
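Agonist mode: compounds alone added to overnight-plated D2 PathHunter cells for 90 min at 37 C, with 57 uM final dopamine (EC100) defining full response. Beta-arrestin recruitment detected by chemiluminescent reagent, read after 1 h at ambient temperature.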
D2 PAM-1: positively modulates the human D2 dopamine receptor allosterically | P14416 | HEK293 T-REx D2, calcium flux, EC20 dopamine potentiation | potentiation, % at 10 µM | hit rate 0.34% among 340,000 | AID 485347;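 active means potentiation over 3 SD above the plate norm, cut at about 30% in these data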; further: 0% is about no effect
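Potentiation of an EC20 dopamine calcium response is measured in a force-coupled, tetracycline-inducible Hek293 Trex D2 line. Compound-only kinetic reads over 180 s flag agonists before dopamine addition.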
D2 ag-2: D2 dopamine receptor (human) agonism | P14416 | HEK293 T-REx D2 cells, calcium flux agonist mode | activation, % at 2 µM | hit rate 0.53% among 340,000;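 active means activation over 3 SD above normal in the single-dose calcium agonist read, cut at about 30% in these data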; further: 0% is about no effect
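Tetracycline-induced HEK293 T-REx cells with force-coupled D2 receptor, plated overnight at 30 C, loaded with no-wash calcium dye. After a 10 s baseline, compound was pin-added and calcium flux read kinetically for 180 s; calcium rises flagged agonists.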
D2 PAM-2: human D2 receptor positive allosteric modulation; P14416; hit rate 0.23% among 360,000; AID 624464; potentiation, % (no concentration beside the values); DiscoveRx D2 beta-arrestin cells, luminescence, 90 min; 100% = 57 uM dopamine signal; in the data active means potentiation above about 50%
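D2 cells co-treated with compound plus 50 nM dopamine (EC20) for 90 min at 37 deg C to detect potentiation. Beta-arrestin recruitment was read as enzyme-fragment luminescence after 1 h at ambient temperature. Full response was set by 57 uM dopamine.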
D2 antagonist: antagonizes the human D2 dopamine receptor; P14416; HEK293 TREx D2 cells, calcium flux, dopamine EC80; inhibition, % at 10 µM; hit rate 2% among 340,000; in the data active means inhibition above about 30%; inactive means below that, where a call was filed; further: 0% is about no effect
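Antagonism is scored as inhibition of an EC80 dopamine-evoked calcium signal in a force-coupled, tetracycline-inducible HEK293 T-REx D2 line, with compound present 180 s before agonist.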
* = called active by the depositor; / = no result shown.

SMILES | D2 ag-1 | D2 PAM-1 | D2 ag-2 | D2 PAM-2 | D2 antagonist
Clc1ccc(OCCOCCN2CCc3ccccc3C2)c(Cl)c1 | 0.4 | -28.3 | 0.3 | -14.0 | 64.4*
O=C(Nc1ccccc1C(=O)Nc1ccccc1)c1cccs1 | 1.5 | / | -2.2 | -2.4 | -18.5
COc1cc(CNCCN(C)C)c(Br)cc1OC1CCCC1 | -5.2 | 1.4 | 0.5 | -15.3 | -7.6
CCOC(=O)C1(Cc2ccccc2C)CCCN(C(=O)c2ccccn2)C1 (stereo unspecified) | -0.7 | -11.3 | 1.1 | -0.1 | -2.2
CSc1ccc(CN2CCCC(CO)(Cc3ccccc3)C2)cc1 (stereo unspecified) | -1.7 | -27.2 | 0.0 | -12.0 | 51.0*
CCNc1nc(NCC)nc(N(C#N)C(C)C)n1 | -2.0 | 8.7 | -0.1 | -2.2 | 6.8
CC(=O)c1ccccc1OCC(O)CN1CCN(CCN2C(=O)c3cccc4cccc(c34)C2=O)CC1 (stereo unspecified) | -2.1 | -23.0 | -1.7 | -15.1 | 36.3*
COc1ccc(-c2nc3sc(CCNC(=O)c4ccc(C(C)(C)C)cc4)c(C)n3n2)cc1 | / | 0.2 | 0.8 | / | /
Cc1cccc(C)c1NC(=O)C(c1cccs1)N(Cc1ccco1)C(=O)Cn1nnc2ccccc21 (stereo unspecified) | -11.1 | 35.2* | 0.1 | 13.4 | 4.8
O=C(COc1ccc2c(c1)OCO2)Nc1ccc2c(c1)oc1ccccc12 | 1.6 | -5.5 | 0.0 | 8.9 | 37.0*
Cc1cc(C)cc(OCCCOc2cccc3cccnc23)c1 | -3.2 | -5.7 | -0.3 | -11.0 | 33.1*
Cc1nn(CC(=O)Nc2ccc(OC(F)(F)F)cc2)c(=O)c2c(C)n(-c3ccc(Cl)cc3)nc12 | / | -6.6 | -0.9 | / | /
Cc1ccc(CCNC(=O)Cc2ccc(NC3=NC4CS(=O)(=O)CC4S3)cc2)cc1 (stereo unspecified) | -6.0 | -4.4 | -0.2 | -4.7 | 37.7*
COc1cc(CN2CCN(Cc3ccc(C)cc3)C(CCO)C2)cc(OC)c1O (stereo unspecified) | 2.6 | -18.0 | 0.6 | -15.9 | 57.0*
CSCC(C)N1CCC(n2nccc2NC(=O)c2ccc3c(c2)OCO3)CC1 (stereo unspecified) | -3.1 | -1.1 | 0.1 | -3.7 | 58.3*
Cc1cccc(NC(=O)CCNC(=O)c2ccccc2)c1 | 0.0 | 6.5 | -3.6 | -1.6 | 35.5*
CC(C)Oc1cccc(C(=O)Nc2ccccc2N2CCOCC2)c1 | 2.1 | -1.8 | -0.4 | -1.9 | 33.4*
Nc1ncc(Br)cc1S(=O)(=O)NCCC(=O)NCc1ccc(F)cc1 | 0.6 | -2.6 | 0.2 | -14.3 | -20.0
O=C(CN1CCCC1)NC(c1ccccc1)c1ccccc1 | -2.1 | -6.1 | 1.7 | -13.0 | -6.2
O=C(Cc1ccc(F)cc1)NC1CC(=O)N(c2ccccc2)C1 (stereo unspecified) | / | -8.0 | 0.5 | / | /
CCc1cccc(C)c1NC(=O)c1cc(S(=O)(=O)N2CCOCC2)cn1C | / | -10.6 | 1.1 | / | /
O=C(N/N=C/c1ccsc1)C1CC1 | -1.8 | 39.6* | 0.1 | -3.0 | 0.3
COCCN(C(=O)COC(=O)c1ccc(-c2ccccc2)cc1)c1c(N)n(Cc2ccccc2)c(=O)[nH]c1=O | -1.2 | / | / | 1.7 | /
CCN(c1ccc(F)cc1)S(=O)(=O)c1cccc2nsnc12 | -1.3 | -11.6 | 0.3 | -2.4 | -16.6
COc1ccc(Cc2nn3c(Cn4nnc5ccccc54)nnc3s2)cc1 | -1.7 | 0.8 | -0.9 | -4.5 | 39.0*
SMILES | D2 ag-1 | D2 PAM-1 | D2 ag-2 | D2 PAM-2 | D2 antagonist
CCOC(=O)C(C)NC(=O)c1c2c(nc3ccccc13)C(=O)N(C1CCCCC1)C2 (stereo unspecified) | / | -9.6 | / | / | /
CCC(=O)Nc1cccc(NC(=O)c2ccccc2Cl)c1 | -1.9 | / | -0.1 | -3.8 | 0.1
Cc1ccc(S(=O)(=O)N(C)C)cc1NC(=O)Nc1ccccc1F | -3.1 | -27.4 | -0.9 | -14.2 | 64.5*
COc1cc2c(cc1OC)C1=C(C#N)CN(C3CCCCC3)CN1CC2 | 3.7 | 2.3 | -1.6 | -6.5 | 40.2*
CCCn1nnnc1NCc1ccc(C(C)C)cc1 | -1.1 | 1.0 | -0.8 | -36.9 | 33.9*
CC(=O)c1cccc(OCC(O)CN2CCN(S(=O)(=O)c3c(F)cccc3F)CC2)c1 (stereo unspecified) | -3.6 | 4.4 | 0.7 | -6.6 | -6.7
COc1ccc(C(=O)Nc2ccccc2SCc2cc(=O)n3nc(C)sc3n2)cc1OC | 1.8 | -2.3 | 0.0 | -6.3 | 0.7
O=C(O)c1ccc(NC(=O)c2ccc3c(c2)C(=O)N(c2ccccc2)C3=O)cc1 | -5.8 | 1.7 | 0.2 | -4.9 | 7.1
CCCN(CC(=O)Nc1ccccc1C)C(=O)c1ccc(S(=O)(=O)N2CCCCC2)cc1 | -1.7 | -8.2 | -1.3 | -30.4 | 4.7
Cn1cccc1-c1cc(C(=O)N/N=C/c2ccc(Cl)cc2)[nH]n1 | 3.2 | -19.6 | -1.0 | -8.1 | 35.0*
Cc1ccc(NC(=O)COc2cccc3c2OC(C)(C)C3)c(O)c1 | -1.8 | -2.9 | -0.8 | -12.7 | 30.2*
CCOC(=O)C1CCCN(C(=O)CCCn2nnnc2CN2CCC(C)CC2)C1 (stereo unspecified) | 0.6 | -1.3 | 0.6 | -11.5 | -0.9
CC(=O)c1ccc(NC(=O)c2cn(-c3ccccc3)nc2-c2ccc(Br)cc2)cc1 | / | -0.6 | 0.6 | / | /
CCc1c(O)nc(SCC(=O)N(CC)CC)[nH]c1=O | -1.6 | -0.3 | -0.7 | 2.8 | 34.1*
Cc1c(C(C)NC(=O)Nc2ccc(F)cc2F)cnn1C (stereo unspecified) | -3.4 | -13.4 | -0.8 | -24.1 | 38.2*
O=C(NCCNC(=O)c1ccc(-c2ccc(Cl)c(Cl)c2)o1)c1cnccn1 | 7.9 | 102.0* | -0.7 | 5.7 | -18.0
Cc1cccc(C)c1NC(=O)CCCSc1nc2ccccc2s1 | -3.4 | 7.6 | -0.6 | -20.8 | -3.5
COc1ccccc1NC(=O)CN1C(=O)CC(C)S(=O)(=O)c2ccccc21 (stereo unspecified) | -1.0 | 6.2 | 1.1 | -4.2 | -3.3
O=C(N/N=C/c1ccc2c(c1)OCO2)C(O)c1ccccc1 (stereo unspecified) | -2.6 | 1.6 | 3.2 | -16.7 | -5.2
CN(C)c1ccc(/C=C2\SC(=S)N(Nc3ncc(C(F)(F)F)cc3Cl)C2=O)cc1 | -6.0 | -3.2 | 45.3* | -23.3 | -18.8
CCCCNC(=O)[C@H]1N2C(=O)c3c(ccc(OC)c3OC)C2SC1(C)C (stereo partly specified) | -9.5 | 5.7 | 1.2 | -10.3 | -9.7
COc1ccccc1NC(=O)CSC1=Nc2ccccc2N=C(c2ccc(F)cc2)C1 | / | 3.1 | -0.3 | / | /
C/C=C/C=C\C(=O)Nc1cccc(C2=NOC3(C2)C[C@H](C(N)=O)N(C(=O)CC#N)C3)c1 (stereo partly specified) | -6.4 | -3.4 | -0.4 | -3.9 | 33.2*
